Source: PubChem BioAssay AID2391 (Southern Research Specialized Biocontainment Screening …, 2010)
Among all 310,000 compounds or so, about 410 (0.13%) were called active. Roughly 2% stayed inconclusive and do not appear here. A selection follows. Potency and affinity values are given separately. Unmarked numbers belong to inactive results. The rule behind the calls is not given here.

assay: inhibition of RSV-induced cytopathic effect – HEp-2 cells, primary 10 µM value included (AID 2391); conditions: at 10 µM, stronger effect = higher value

Row | Compound | CPE inhibition [%]
1 | Cc1nnc(OCc2nc3ccccc3n2C)c2ccccc12 | 6.77
2 | Cn1c(COc2nnc(-c3ccc(Cl)cc3)c3ccccc23)nc2ccccc21 | 5.55
3 | CCC(CC)c1nnc(NC(=O)c2c(C)nn(Cc3ccccc3Cl)c2C)s1 | 10.8
4 | CC(=O)Nc1ccc(NC(=O)c2c(C)nn(Cc3ccccc3Cl)c2C)cc1 | 1.12
5 | COc1ccc(-c2nc(N=Nc3ccc(O)cc3)n[nH]2)cc1 | 9.37
6 | CN(C)S(=O)(=O)c1cc(NC(=O)CN2CCN(c3ccc(O)cc3)CC2)ccc1Cl | 0.75
7 | OC1CCN(c2cc(-c3ccccc3)nc3cc(-c4ccc(F)cc4)nn23)CC1 | 5.15
8 | COc1cccc(-c2cc3nc(-c4ccccc4)cc(N4CCCC(O)C4)n3n2)c1 (configuration not stated) | 14.1
9 | C=CCOC(=O)C(C#N)c1nc2ccccc2nc1N1CCN(c2ccccc2OC)CC1 (configuration not stated) | 0.49
10 | CC(=O)Nc1ccc2[nH]ccc2c1 | -0.73
11 | C/C(=N\O)c1ccc2[nH]ccc2c1 | 5.17
12 | COc1ccc(OC)c(NC(=O)c2cccc(S(=O)(=O)N(Cc3ccccc3)c3ccccc3OC)c2)c1 | 2.42
13 | Cc1nc2ccc(N=NC3=C(O)CC(C)(C)CC3=O)cc2s1 | 2.75
14 | COc1ccccc1OCCn1cc(C=O)c2ccccc21 | -0.05
15 | COC(=O)C(Cc1c[nH]c2ccccc12)NC(=O)c1cccs1 (configuration not stated) | 1.21
16 | O=C(NC(Cc1c[nH]c2ccccc12)C(=O)N/N=C/c1ccc(Br)cc1)c1cccs1 (configuration not stated) | -2.58
17 | O=C(Nc1ccc(F)c([N+](=O)[O-])c1)c1cccs1 | 4.17
18 | O=C(NC(Cc1c[nH]c2ccccc12)C(=O)O)c1cccs1 (configuration not stated) | -1.85
19 | O=C(NC(Cc1c[nH]c2ccccc12)C(=O)N/N=C/c1cccc2ccccc12)c1cccs1 (configuration not stated) | 18.5

Row | Compound | CPE inhibition [%]
20 | O=C(NC(Cc1c[nH]c2ccccc12)C(=O)N1CCOCC1)c1cccs1 (configuration not stated) | -0.02
21 | CC1(C)CC(=O)c2cc(C(=O)NC3CCSC3=O)c(=O)n(-c3ccc(Cl)cc3)c2C1 (configuration not stated) | 0.72
22 | O=S(=O)(Nc1ccccc1)c1cccc2nsnc12 | 1.2
23 | CCc1ccc(N2CC(C(=O)OCC(=O)NNC(=O)c3ccccc3)CC2=O)cc1 (configuration not stated) | 1.46
24 | COc1cccc(NC(=O)C(NCC(C)(C)CN(C)C)c2ccccc2)c1 (configuration not stated) | 1.08
25 | CC1(C)Cc2cccc(C(=O)Nc3ccc(Cl)cc3)c2O1 | 13.1
26 | CC1CCN(C(=O)COC(=O)Cc2c[nH]c3ccccc23)CC1 | -0.07
27 | CCOC(=O)N1CCc2c(sc3c2c(=O)n(-c2ccc(CC)cc2)c(=O)n3CC(=O)NCC2CCCO2)C1 (configuration not stated) | -1.83
28 | COc1cc([N+](=O)[O-])cc(/C=N/NC(=O)C(C)Nc2cccc3ccccc23)c1O (configuration not stated) | 7.79
29 | O=C(CNc1cccc2ccccc12)N/N=C/c1ccc([N+](=O)[O-])cc1 | 0.72
30 | Cc1cccnc1NC(=S)Nc1ccc(F)cc1F | 1.49
31 | COC(=O)[C@@H]1[C@@H](C)N(Cc2ccccc2)C(=O)N[C@H]1c1cccc(C(F)(F)F)c1 | 3.75
32 | Cc1cc2nc3n(c2cc1C)CCCN3 | 5.29
33 | O=C(Nc1sc(-c2ccccc2)cc1C(=O)O)c1ccccc1 | 7.6
34 | CCOC(=O)c1cc(-c2ccccc2)sc1NC(=O)C(C)(C)C | 0.09
35 | COc1ccc(-c2cc(-c3ccc(C)cc3)nc(SCc3nnc(-c4ccccc4)o3)c2C#N)cc1OC | 2.51
36 | Cc1ccc(OCCOC(=O)c2cccc(S(=O)(=O)N3CC(C)OC(C)C3)c2)cc1 (configuration not stated) | 3.28
37 | COc1ccc(/C=C2\C(=N)N3N=C(CC(=O)N4CCOCC4)SC3=NC2=O)cc1 | -0.02
38 | COc1cccc(-n2c(C)cc(/C=C3/C(=N)N4C(=NC3=O)SN=C4S(C)(=O)=O)c2C)c1 | 16.5

Row | Compound | CPE inhibition [%]
39 | Cc1cc(/C=C2\C(=N)N3N=C(CC(=O)N4CCOCC4)SC3=NC2=O)c(C)n1-c1ccccc1 | 7.24
40 | Cc1cc(/C=C2/C(=N)N3C(=NC2=O)SN=C3S(C)(=O)=O)c(C)n1-c1ccc(F)cc1 | 7.04
41 | COc1ccc(OC)c(-n2c(C)cc(/C=C3\C(=N)N4N=C(CC(=O)N5CCOCC5)SC4=NC3=O)c2C)c1 | 17
42 | COc1ccc(-n2c(C)cc(/C=C3\C(=N)N4N=C(CC(=O)N5CCOCC5)SC4=NC3=O)c2C)cc1 | 3.44
43 | CCC1=NN2C(=N)/C(=C\c3cccn3-c3ccc(OC)cc3)C(=O)N=C2S1 | 5.71
44 | O=C(N/N=C/c1ccc(Cl)cc1)C(=O)N1CCCCCC1 | -0.12
45 | O=C(NCc1ccco1)/C(=C\c1cccs1)NC(=O)c1ccco1 | -0.55
46 | Nc1nc(N2CCCCC2)nc(N2CCCCC2)n1 | 0.85
47 | NS(=O)(=O)c1ccc(CNS(=O)(=O)c2ccc3c(c2)OCCO3)cc1 | 2.01
48 | Cc1cc(=O)oc2cc(NC(=O)c3cccc(F)c3)ccc12 | 4.53
49 | Clc1ccc(-n2c(SCc3nc4ccccc4[nH]3)nnc2-c2ccncc2)cc1 | 0.34
50 | CC(=O)NC(c1ccc(F)cc1)c1cccnc1 (configuration not stated) | 1.45
51 | CCc1nc(SCC(=O)c2cccc([N+](=O)[O-])c2)n[nH]1 | 1.44
52 | COC(=O)C1=C(C)N(Cc2ccccc2)C(=S)N[C@H]1c1ccccc1 | 14.1
53 | CCN1C(=O)N[C@@H](c2ccc(Br)cc2)C(C(=O)OC)=C1C | 5.67
54 | COC(=O)C1=C(C)N(Cc2ccccc2)C(=O)N[C@H]1c1cccc(F)c1 | 3.4
55 | CC(=O)C1=C(C)N(Cc2ccccc2)C(=O)N[C@H]1c1cccc(C(F)(F)F)c1 | 4.45
56 | CC(=O)C1=C(C)N(Cc2ccccc2)C(=O)N[C@@H]1c1cccc(C(F)(F)F)c1 | 0.41
57 | CCN1C(=O)N[C@H](c2ccc(Br)cc2)C(C(=O)OC)=C1C | 0.05
